Measured values taken from PubChem BioAssay (NCI).
The panel holds about 83,000 compounds, 20% with a hit somewhere; the sample as a whole holds those more often.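 Method: cells in 96-well plates; compound added at one concentration; 48 h incubation; percent growth measured; values under 10 scored active.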 Unmarked numbers belong to inactive results. Calls of active or inactive are those of the source.

The molecules below were run on MDA-MB-435 melanoma (assay: NCI-60 one-dose screen, 48 h (100 = growth as untreated, 0 = no growth, -100 = all killed)). Conditions: 10 µM unless noted.
`CN1C(=O)/C(=C\c2nc([P+](c3ccccc3)(c3ccccc3)c3ccccc3)c(N3CCOCC3)o2)SC1=S` was tested, and the growth was 60%. For `COc1ccc2c(c1)c(-c1nc(-c3c[nH]c4ccncc34)cs1)cn2C`, the growth was -92.3% (active). In the case of `COc1ccc(C(=O)c2cc3c(N)c(C(=O)Nc4ccc(C)cc4)sc3nc2C)cc1`, the growth is reported as -42.9% (active). `COc1cc2nc3cc([N+](=O)[O-])ccc3c(NCCNCC(C)O)c2cc1OC` (stereo not given) was tested, and the growth was -87.6% (active). `Cc1sc2nc(NCCc3c[nH]c4ccc(Cl)cc34)[nH]c(=O)c2c1C` gave a growth of 39.7%. Molecule `CC/C(=C(/c1ccc(Cl)cc1)c1ccc(OCCN(C)C)cc1)c1ccc(Cl)cc1` has a growth of 73.1%. In the case of `CNC(=O)c1[nH]cc(-c2ccc(OC)cc2)c1-c1cc(OC)c2c(c1OC)OCO2`, the growth is reported as 99.6%. `C=CCc1c(O)c(C(=O)/C=C/c2ccccc2)c(OC)c2ccoc12` showed a growth of 26.4%. Work on `COc1ccc(-c2cc(-c3ccc(Cl)cc3)c(C#N)c(=O)n2Cc2ccc(C(=O)Nc3ccccc3N)cc2)cc1` yielded a growth of 44.9%. In the case of `COc1ccc(/C=C/C(=O)c2cccc(OCCCCOc3cccc(C(=O)/C=C/c4ccc(OC)c(OC)c4)c3)c2)cc1OC`, the growth is reported as 75.5%. Molecule `CCOC(=O)c1ccc(NC(=O)c2nc(-c3cc(OC)c(OC)c(OC)c3)n(-c3ccc(Cl)cc3)n2)cc1` has a growth of 88.9%. Molecule `Cc1ccc(CNc2ccc3nc(CCC4CCCCC4)[nH]c3c2)cc1` has a growth of 55.6%. Work on `CC(=O)c1c(C)nc(SCC(=O)Nc2cccc(O)c2)n1-c1ccc(Cl)cc1` yielded a growth of 84.7%. Work on `Cc1ccc2c(c1)=C/C(=C\c1cc(-c3ccccc3)oc1O)C(=O)N=2` yielded a growth of 110%. Molecule `O=C(CSc1nnc(-c2cnccn2)n1-c1ccccc1)c1ccc(Cl)cc1` has a growth of 106%. `CCC(=C(c1ccc(OCCN2CCCCC2)cc1)c1ccc(OCCN2CCCCC2)cc1)c1ccc(Cl)cc1` was tested, and the growth was -96.2% (active). For `O=C(Nc1ccc(Oc2cccc(Cl)c2)c(Cl)c1)c1cnccn1`, the growth was -39.7% (active). With `CCCNc1nc2ccccc2c2c1S(=O)(=O)c1ccc(Cl)cc1C2=O` the growth was 12.2%. With `C=CCOC(=O)Nc1cccn([C@H](Cc2ccccc2)C(=O)NCCC(C)C)c1=O` the growth was 108%. `N#Cc1c(-c2ccc(Cl)cc2)nc(NN2C(=O)c3ccccc3C2=O)nc1N1CCOCC1` was tested, and the growth was 106%. Molecule `N#Cc1nc(-c2ccc(F)cc2)oc1S(=O)(=O)N1CCCCC1` has a growth of 83.8%. Work on `COc1ccc2cc1Oc1ccc(cc1)C[C@H]1c3c(cc4c(c3Oc3cc5c(cc3OC)CCN(C)[C@@H]5C2)OCO4)CCN1C` yielded a growth of 19%. For `C=C1C(=O)O[C@H]2[C@H]1CC/C(COC(=O)/C=C\C(=O)NCc1ccc(Cn3c(=O)sn(CCI)c3=O)cc1)=C\CC[C@@]1(C)O[C@@H]21`, the growth was 44.9%. With `CCOC(=O)c1c(NC(=O)c2ccc(Cl)cc2)sc2c(CN(C)C)c(O)ccc12` the growth was 76.7%. In the case of `CSc1nc(N)c(NS(=O)(=O)c2ccc(C(C)=O)cc2)c(=O)[nH]1`, the growth is reported as 102%. Molecule `COc1cc2c(c(OC)c1OC)CCC(c1cccc(C(=O)Nc3cccc(Cl)c3)c1)O2` (stereo not given) has a growth of 82.1%. For `Cc1nc2sc(C(=O)Nc3cccc4ccccc34)c(N)c2cc1C(O)c1ccccc1` (stereo not given), the growth was 0.328% (active). For `COc1ccc(C(=O)N2c3ccccc3Sc3ccccc32)c(OC)c1`, the growth was -43% (active). For `Cc1nc2sc(C(=O)Nc3ccc(Br)cc3)c(N)c2cc1C(O)c1ccccc1` (stereo not given), the growth was 1.03% (active). With `CNc1nnc2n(-c3ccccc3)c(=O)c3cnn(-c4ccccc4)c3n12` the growth was 98.2%. In the case of `[O-]/[N+](=C\c1ccc(-n2cc(Cc3ccccc3Cc3cn(-c4ccc(/C=[N+](/[O-])c5ccccc5)cc4)nn3)nn2)cc1)c1ccccc1`, the growth is reported as 109%. `COc1ccc(/C=N\Nc2nc(SCCC(C)C)nc(-c3ccc(OC)cc3)c2C#N)cc1` showed a growth of 71.2%. For `COC1/C=C/OC2(C)Oc3c(C)c(O)c4c(O)c(c(/C=N/Nc5ccc([N+](=O)[O-])cc5[N+](=O)[O-])c(O)c4c3C2=O)NC(=O)C(C)=C/C=C/C(C)C(O)C(C)C(O)C(C)C(OC(C)=O)C1C` (stereo not given), the growth was 3.5% (active). In the case of `COc1cc(OC)c(NC(=O)c2cc3ccccc3cc2O)cc1Cl`, the growth is reported as 22.7%. With `CC(C)(C)[Si](C)(C)OC1[C@@H](CNC(=O)NC(=O)NC(N)=O)O[C@@H](n2cnc3c(NC(=O)Nc4ccccc4)ncnc32)[C@H]1O[Si](C)(C)C(C)(C)C` (stereo not given in full) the growth was 68.9%.
